Hits are enriched below; roughly 2.5% of the tested compounds scored in any of these assays.
CHT block – inhibitors of human choline transporter CHT; CHT-expressing cells, membrane potential dye, choline response; hits give low values; High affinity choline transporter 1 (Homo sapiens), Q9GZV3; actives 0.86% (n = 310,000); B-score at 10 µM;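 active = B-score over 3 SD under the library average, and starting fluorescence ratio not unusually high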;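 note: choline stimulus applied at its EC90 after an EC20 pre-addition; B-score computed on integrated fluorescence ratio after choline addition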
ANO1 block – TMEM16A chloride channel inhibitors, primary screen, cell-based, HTS; Anoctamin-1 (Mus musculus), Q8BHY3; HEK293 TMEM16A/YFP iodide influx fluorescence, ionomycin; normalized B-score (activity score, 25-100; higher = stronger inhibition) at 10 µM; actives 1.2% (n = 310,000); AID 588511, 2011;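 active = ratio plate-corrected score three or more library SD toward inhibition, starting fluorescence score within five deviations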;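 note: score derived from kinetic fluorescence span divided by baseline fluorescence per well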
PKA-R2B activ – activators of PKA-R2B holoenzyme, primary screen, biochemical, fluorescence polarization, Cy5-IP20, human; cAMP-dependent protein kinase catalytic subunit beta (Homo sapiens) + cAMP-dependent …; PKA-R2B holoenzyme dissociation; R2B truncated from residue 108, S112A mutant; 0% DMSO only, 100% 113 µM cGMP; activation, % at 11.4 µM; actives 0.079% (n = 340,000); AID 504700, 2011;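 active = activation above a cutoff set at the mean over all compounds plus 3 SD, cut at about 18% in these data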;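 note: higher means more holoenzyme dissociation and a rise in polarization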
Target sequence (P31323 whole entry, looked up, other chains not shown, the tested form may be a part): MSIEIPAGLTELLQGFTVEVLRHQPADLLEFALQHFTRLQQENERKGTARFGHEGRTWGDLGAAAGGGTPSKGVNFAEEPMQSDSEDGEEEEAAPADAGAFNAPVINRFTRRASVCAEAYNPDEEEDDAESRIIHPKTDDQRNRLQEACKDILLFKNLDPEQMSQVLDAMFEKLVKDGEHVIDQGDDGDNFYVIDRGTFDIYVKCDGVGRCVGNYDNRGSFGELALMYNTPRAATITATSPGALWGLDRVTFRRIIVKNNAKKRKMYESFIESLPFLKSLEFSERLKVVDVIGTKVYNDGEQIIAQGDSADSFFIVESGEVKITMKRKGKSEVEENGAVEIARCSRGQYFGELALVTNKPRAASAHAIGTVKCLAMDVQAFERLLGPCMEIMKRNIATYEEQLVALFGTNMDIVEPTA
ANO1 activ – TMEM16A chloride channel activators or potentiators, primary screen, cell-based, HTS | Anoctamin-1 (Mus musculus), Q8BHY3 | HEK293 TMEM16A/YFP-H148Q/I152L, iodide quench fluorescence; hits give low values | B-score at 10 µM | actives 0.3% (n = 340,000);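 active = fluorescence-ratio B-score plate-corrected deviation score at least 3 library SD below zero, with starting fluorescence score within 5 deviations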;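 note: channel opened by trigger with iodide after compound preincubation; score built on the fluorescence ratio of max minus min over baseline; more negative score means more quench and so TMEM16A activation or potentiation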
CHT allo act – CHT positive allosteric modulators, primary screen, cell-based, membrane potential dye, choline EC20. High affinity choline transporter 1 (Homo sapiens), Q9GZV3. CHT-expressing cells; hits give high values; LV-AA mutant CHT in HEK293 cells. B-score at 10 µM. actives 0.49% (n = 310,000). AID 488977, 2010;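 active = initial fluorescence not abnormally high and integrated response B-score, plate-corrected, over 3 SD above library mean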
PKA-R1A act – activators of PKA-R1A holoenzyme, primary screen, biochemical, fluorescence polarization, Cy5-IP20, bovine R1A, mouse PKAc; actives 0.083% (n = 340,000); activation, % at 11.4 µM; PKA-R1A dissociation; scaled: DMSO 0%, 113 µM cGMP 100%; cAMP-dependent protein kinase type I-alpha regulatory subunit (Bos taurus) + …;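 active = percent activation above the mean of all tested compounds plus 3 SD, cut at about 19% in these data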;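 note: higher means more PKAc released from R1A so a rise in polarization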
CHT inh conf – CHT inhibitors, confirmation, cell-based, membrane potential dye, duplicate; actives 70% (n = 2,400); CHT activity remaining % of control (hits give low values), % at 10 µM; CHT-expressing cells, choline membrane potential dye; LV-to-AA substituted CHT, HEK293 cells; shares compounds with CHT block;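 active = choline transporter activity left, mean of duplicates at 10 µM, below buffer-only control mean minus 3 SD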;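 note: depolarization triggered by choline at its EC90 following an EC20 pre-addition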
HEK293 CHT ctr – membrane potential effects in parental HEK293, counter-screen for CHT inhibitor project, cell-based, membrane potential dye; shares compounds with CHT block; choline response; active = decrease or increase beyond buffer ±3SD; membrane potential ratio readout (active if shifted either direction beyond buffer ±3SD; no single direction) at 10 µM; actives 4% (n = 2,400);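 note: parental cells lack the transporter so any hit is non-specific; ratio is peak minus trough fluorescence over baseline after EC90 choline challenge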
Large screens that a line does not name were inactive (follow-up assays come after a bar, where shown).

O=C(c1c(O)c2ccccc2oc1=O)C1CCCCC1	CHT block -7.5 | CHT inh conf 58% | HEK293 CHT ctr inactive
O=C(Nc1ccc(Cc2ccncc2)cc1)c1ccc(N2CCOCC2)c([N+](=O)[O-])c1	none
CC1CC(N(C(=O)c2ccc(Cl)cc2)c2ccccc2)c2ccccc2N1C(=O)c1ccco1 (centres undefined)	none
CN(C)CCCNC(=S)NCC(c1ccc(Cl)cc1Cl)c1c[nH]c2ccccc12 (centres undefined)	CHT block -5.8 | CHT inh conf inactive | HEK293 CHT ctr inactive
CC(NC(=O)CCN1C(=O)c2ccccc2C1=O)c1ccc2c(c1)CCCC2 (centres undefined)	CHT block -5.4 | CHT inh conf inactive | HEK293 CHT ctr inactive
Cc1sc2nc(CN3CCCC3)nc(N3CCN(S(=O)(=O)c4ccccc4)CC3)c2c1C	none (no result: CHT block, ANO1 block, CHT allo act)
COc1cccc(CC(=O)OCC(=O)N(C)CC(=O)Nc2ccc(Cl)c(C(F)(F)F)c2)c1	none
Cc1nn2c(N3CCN(CCO)CC3)c3c(nc2c1-c1ccccc1)CCCC3	CHT block -9 | CHT inh conf 31% | HEK293 CHT ctr inactive
COc1ccc(CC(=O)N2CCc3cc(OC)c(OC)cc3C2O)cc1OC (centres undefined)	none
CCOc1ccc([C@@H]2CC=C(C(=O)O)[C@H](c3ccc(F)cc3)N2S(=O)(=O)c2ccc(C)cc2)cc1	none
O=C(NNc1nc(-c2ccccc2)cs1)c1ccc(F)cc1	CHT block -5.21 | CHT inh conf 71.5% | HEK293 CHT ctr inactive
CC1CCC(NC(=O)CCn2ccc3cc(S(=O)(=O)N4CCCC4)ccc32)CC1 (centres undefined)	CHT block -6.3 | CHT inh conf 39% | HEK293 CHT ctr inactive
COc1cc(/C=C2/C(=O)c3cccc([N+](=O)[O-])c3C2=O)c(Br)cc1O	CHT block -7.2, ANO1 block 25 | CHT inh conf 43% | HEK293 CHT ctr inactive
CSc1nc2ccc(Br)cc2[nH]1	none
Cc1cccc(NS(=O)(=O)c2ccc(C)c(C(=O)NCC(c3ccco3)N3CCCCC3)c2)c1 (centres undefined)	none (no result: CHT block, ANO1 block, CHT allo act)
Cc1ccc2[nH]c3c(c2c1)CN(C(=O)CN1CCN(Cc2ccc4c(c2)OCO4)CC1)CC3	CHT block -5.6 | CHT inh conf 38% | HEK293 CHT ctr inactive
CCc1nn(CC(=O)N2CCCCCC2)c(=O)c2cc3ccccc3n12	none
CC(C)[C@H](NC(=O)C1CCN(S(=O)(=O)c2ccc(F)cc2)CC1)C(=O)NCc1ccco1	none
CCOC(=O)C(CSCc1ccccc1)NC(=O)OC(C)(C)C (centres undefined)	none
C#Cc1ccc(CN2CCN(CCCc3ccccc3)C(CCO)C2)cc1 (centres undefined)	none
COc1ccc([C@H]2CC(=O)C=C(c3ccc4cc[nH]c4c3)C2)cc1	none (no result: CHT block, ANO1 block, CHT allo act)
CCOc1ccc(Nc2nc(N)c3ccccc3n2)cc1	CHT block -5.8 | CHT inh conf 48% | HEK293 CHT ctr inactive
O=C(Nc1ccccc1)c1ccc(=O)n(Cc2ccc(F)c(F)c2)c1	CHT block -6.4 | CHT inh conf inactive | HEK293 CHT ctr inactive
COc1ccc(OC)c(Nc2ccc(C(=O)O)cc2[N+](=O)[O-])c1	CHT block -6.7 | CHT inh conf inactive | HEK293 CHT ctr inactive
CCOC(=O)c1ccc(N2CCCCC2)c(NS(=O)(=O)c2ccc(C)cc2)c1	none (no result: PKA-R2B activ, PKA-R1A act)
CCCCCCn1c(=O)c(F)cn(Cc2ccc(OC)c([N+](=O)[O-])c2)c1=O	CHT block -6.68 | CHT inh conf inactive | HEK293 CHT ctr inactive
Cc1ccc2[nH]c(C(=O)O)c(NC(=O)[C@@H]3C[C@@H]3c3ccccc3)c2c1	CHT block -5.03 | CHT inh conf inactive | HEK293 CHT ctr inactive
C=Cn1cc[n+](CC(=O)c2ccc(-c3ccccc3)cc2)c1	CHT block -6.69 | CHT inh conf 60.0% | HEK293 CHT ctr inactive
NC(=O)C1CCN(C(=O)C2CC(=O)N(c3ccc(F)cc3)C2)CC1 (centres undefined)	none
CN1CCN(c2ccc(Cl)cc2NC(=O)c2cc(=O)[nH]c3ccccc23)CC1	none (no result: CHT block, ANO1 block, CHT allo act)
COc1ccc(OC)c(CN2CCN(C(=O)[C@@H](NC(=O)c3cccc(C)c3)C(C)C)CC2)c1	none (no result: CHT block, ANO1 block, CHT allo act)
COc1ccc(S(=O)(=O)N(C)c2ccc(C(=O)NCc3ccccn3)cc2)cc1OC	none
Cn1c(SCc2nc3ccccc3c(=O)[nH]2)nc2ccccc21	none
COc1cccc2c(=O)cc(C)n(CC(=O)Nc3ccccc3C)c12	none
Cc1ccc(Cl)c(NC(=O)CSc2n[nH]c(=O)n2C2CC2)c1Cl	none (no result: CHT block, ANO1 block, CHT allo act)
CCn1nc(C)c(NC(=O)Nc2cccc(Cl)c2Cl)c1C	none
CCn1cc(C(=O)NCCCN2CCC(C)CC2)c(=O)c2cc(S(=O)(=O)N(C)C3CCCCC3)ccc21	CHT block -6.49 | CHT inh conf 38.7% | HEK293 CHT ctr inactive
O=C(CC1C(=O)NCCN1Cc1ccc(-c2ccccc2)cc1)NCCCn1ccnc1 (centres undefined)	none
CCCCc1cc(-c2n[nH]c(=S)o2)c2ccccc2n1	CHT block -8.4 | CHT inh conf 67% | HEK293 CHT ctr inactive
CC(=O)/C=C/c1ccc2ccccc2n1	CHT block -5.33 | CHT inh conf inactive | HEK293 CHT ctr inactive
CC(C)c1cc(C(=O)NNC(=S)NC2CCCCC2)cs1	CHT block -5.6 | CHT inh conf 66% | HEK293 CHT ctr inactive
CCOc1cccc2sc(N(CCCN(C)C)C(=O)c3ccc(S(=O)(=O)N(C)c4ccccc4)cc3)nc12	CHT block -5.5 | CHT inh conf inactive | HEK293 CHT ctr inactive
O=C(Nc1ccc(Br)cc1)c1cccc(S(=O)(=O)Nc2ccccn2)c1	none
Cc1[nH]nc2c1C(c1cccs1)C1=C(CC(C)(C)CC1=O)N2 (centres undefined)	none
CN(Cc1ccccc1F)C(=O)CCCNC(=O)c1ccc(Cl)cc1	CHT block -5.8 | CHT inh conf 55% | HEK293 CHT ctr inactive
COc1ccccc1C(=O)NCCC(=O)N1CCCC(C)C1 (centres undefined)	none

Source: PubChem
